Reference: PubChem BioAssay (NCATS)
Inconclusive results are not listed. Calls of active or inactive are those of the source. Unless noted, the call rests on the fitted dose curve; in most records, active means well fitted curve in the direction sought with a large enough effect; inconclusive means small, poorly fitted or top-dose-only effect, or another doubt; inactive means no such curve, though single readings can be large; an effect the other way counts as inactive or inconclusive.

Assays:
[1] = Cell Viability - Mesenchymal (AID 546);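 further: cells exposed to compound for 40 hours before reading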
Method in brief: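 Normal human renal glomerulus-derived kidney mesenchymal cells, 1000 per well in complete medium, were treated with compounds for 40 hr at 37 °C. Viability was read as intracellular ATP by CellTiter-Glo luminescence; AC50 values came from Hill-equation fits of qHTS concentration-response data.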

[2] = molecular target: 3',5'-cyclic-AMP phosphodiesterase 4B (Homo sapiens) (UniProt Q07343); experiment: qHTS Assay for Inhibitors of PDE-IV (AID 607; active means well fitted activation curve with a large enough effect in the main read-out, with a control signal flat, not every such curve was filed as active)
3',5'-cyclic-AMP phosphodiesterase 4B (Homo sapiens), sequence (Q07343 whole entry, looked up): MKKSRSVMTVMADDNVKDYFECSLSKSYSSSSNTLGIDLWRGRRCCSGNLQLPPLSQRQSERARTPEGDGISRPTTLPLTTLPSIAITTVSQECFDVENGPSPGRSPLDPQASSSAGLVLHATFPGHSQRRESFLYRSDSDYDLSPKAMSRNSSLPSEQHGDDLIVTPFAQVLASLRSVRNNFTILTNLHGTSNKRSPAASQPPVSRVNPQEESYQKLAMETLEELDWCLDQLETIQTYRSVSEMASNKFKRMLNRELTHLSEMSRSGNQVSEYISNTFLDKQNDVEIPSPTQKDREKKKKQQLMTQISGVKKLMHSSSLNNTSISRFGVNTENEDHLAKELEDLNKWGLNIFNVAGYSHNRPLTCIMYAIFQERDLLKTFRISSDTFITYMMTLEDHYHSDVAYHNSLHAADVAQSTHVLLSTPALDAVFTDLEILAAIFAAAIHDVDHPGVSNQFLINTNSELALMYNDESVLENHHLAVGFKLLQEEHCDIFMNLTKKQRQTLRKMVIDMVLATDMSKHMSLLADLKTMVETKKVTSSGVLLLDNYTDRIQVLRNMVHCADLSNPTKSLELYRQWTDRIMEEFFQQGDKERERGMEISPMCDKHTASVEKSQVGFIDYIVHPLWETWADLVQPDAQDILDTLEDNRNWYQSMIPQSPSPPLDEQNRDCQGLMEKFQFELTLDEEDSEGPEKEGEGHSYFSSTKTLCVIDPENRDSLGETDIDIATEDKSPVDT
Method in brief: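 ACTOne HEK293 cells carry a modified cAMP-gated CNG channel and express endogenous PDE4; plated 1000 cells/well, compounds up to 22.9 uM final. Membrane-potential dye fluorescence (ex 535/em 590) was read; parental cells received 10 uM forskolin + 100 uM RO 20-1724.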

[3] = Cellular Toxicity (caspase-3) HepG2 (AID 654);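 further: cells exposed to compound for 16 hours before reading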
Method in brief: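 qHTS, HepG2, 1500 cells/well, complete medium; cpd 16 h 37 °C; Caspase-Glo 3/7, 20 min RT; lum. Norm: DMSO vs 100 uM tamoxifen; AC50 Hill fit.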

[4] = Cellular Toxicity (caspase-3) Jurkat (AID 655);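 further: cells exposed to compound for 16 h at 37 °C before reading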
Method in brief: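 qHTS in human Jurkat T-cell leukemia line: 16 hr compound treatment at 37 °C, caspase-3/7 activity measured by Caspase-Glo luminescence. AC50 derived from Hill equation.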

[5] = Cellular Toxicity (caspase-3) HUV-EC-C (AID 656)
Method in brief: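 Concentration-dependent caspase 3/7 induction was assessed in HUV-EC-C cells exposed for 16 hours. Data scaled between DMSO and tamoxifen (100 uM) controls.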

[6] = Cellular Toxicity (caspase-3) SHSY5Y (AID 657);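 further: cells exposed to compound for 16 hours at 37 °C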
Method in brief: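 Readout: caspase-cleaved peptide-aminoluciferin substrate driving luciferase light in SH-SY5Y neuroblastoma cells after 16 h treatment. Response normalized to DMSO and 10 uM staurosporine controls.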

[7] = Cellular Toxicity (caspase-3) BJ (AID 658)
Method in brief: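 Luminescent aminoluciferin-substrate cleavage reports caspase 3/7 activity in normal human BJ fibroblasts after 16 hr compound exposure at 37 °C. Normalized to DMSO (basal) and 10 uM staurosporine (100%); AC50 from Hill fit of concentration-response.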

[8] = Cellular Toxicity (caspase-3) MRC-5 (AID 659);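 further: cells exposed to compound for 16 h at 37 °C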
Method in brief: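 Luminescence from caspase-cleaved aminoluciferin substrate (Caspase-Glo 3/7, 1 hr RT) reports caspase 3/7 activity in MRC-5 lung fibroblasts after 16 hr compound exposure. Normalized to DMSO basal and 10 uM staurosporine as 100%; AC50 from Hill fits.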

[9] = Cellular Toxicity (caspase-3) Mesangial (AID 660);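 further: combined caspase 3 and 7 activity read by Caspase-Glo luminescence; cells exposed to compound for 16 h before the caspase read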
Method in brief: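 Concentration-response qHTS: compound-induced rise in caspase 3/7 luminescence in human mesangial cells after 16 h, normalized to DMSO and 100 uM tamoxifen controls.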

[10] = Cellular Toxicity (caspase-3) SK-N-SH (AID 661)
Method in brief: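 Caspase 3/7 activation is measured as a luminescence increase from aminoluciferin released by substrate cleavage in SK-N-SH cells after 16 hr compound treatment; values are AC50 from concentration-response curves.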

Measured: outcome

NC(=O)c1cnccn1
inactive: all assays above

NS(=O)(=O)c1cc2c(cc1Cl)NC=NS2(=O)=O
inactive: all assays above

Cc1[nH]c(=O)c(C#N)cc1-c1ccncc1
inactive: [2]

CC(=O)Oc1ccccc1C(=O)O
inactive: all assays above

Nc1ccc(S(=O)(=O)Nc2ccnn2-c2ccccc2)cc1
inactive: [2]

N=c1nc(N2CCCCC2)cc(N)n1O
inactive: [2]

N[C@@H]1CONC1=O
inactive: [2]

Clc1cccc(Cl)c1NC1=NCCN1
inactive: [2]

CCCCNc1cc(C(=O)O)cc(S(N)(=O)=O)c1Oc1ccccc1
inactive: [2]

NC[C@H](O)c1ccc(O)c(O)c1
inactive: [2]

Cc1cn[nH]c1
inactive: [2]

CCOC(=O)C1=C[C@@]2(CC)CCCN3CCc4c(n1c1ccccc41)[C@H]32
inactive: [2]

O=c1n(CCCN2CCN(c3cccc(Cl)c3)CC2)nc2ccccn12
inactive: [2]

CCN(c1ccccc1)c1cc(NC)[n+](C)c(C)n1
inactive: [2]

CCCC(CCC)C(=O)O
inactive: all assays above

Nc1nc2c(ncn2COCCO)c(=O)[nH]1
inactive: [2]

Cc1ccc(N(CC2=NCCN2)c2cccc(O)c2)cc1
inactive: [2]

Cc1oncc1C(=O)Nc1ccc(C(F)(F)F)cc1
inactive: [2]
